Test results reported in PubChem BioAssay.
The source made the active and inactive calls.

Experiments:
[1] = tested on: Human papillomavirus type 1a protein E7 (residues 44-93); assay: small molecules binding HPV E7 44-93 – biochemical, small-molecule microarray, residues 44-93, 635 nm fluorescence, primary screen (AID 1108); details: fluorescence 635 nm, higher = more signal;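 note: E7 fragment applied at 1 µg/mL in TBST for 1 h at 4 C; score combines spot fluorescence with its signal to noise ratio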
[2] = hepatitis C replication reporter changes, two-sided – Huh7 cells, luciferase reporter, HCV replication inhibitor project, primary screen (AID 1109); details: Huh7 HCV replicon luciferase reporter, 48 h; higher = more signal;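 note: huh7 hepatoma cells harbouring a luciferase neomycin HCV replicon reporter; luciferase luminescence as measure of HCV replicon replication; test concentration not given here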
[3] = target: Left-right determination factor 2 (Homo sapiens) (UniProt O00292); assay: small molecules binding LEFTY2 protein – biochemical, small-molecule microarray, 635 nm fluorescence scan, primary screen (AID 1110); details: higher = more signal
[4] = target: Calmodulin-1 (Homo sapiens) (UniProt P0DP23); assay: small molecules binding calmodulin-1 with EGTA – biochemical, small-molecule microarray, Cy5-labelled CALM1, profiling panel (AID 1111); details: Cy5-CALM1 binding fluorescence, higher = more signal;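 note: labelled calmodulin applied in Tris saline Tween buffer holding calcium plus EGTA and DTT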
[5] = target: Calmodulin-1 (Homo sapiens) (UniProt P0DP23); assay: small molecules binding Ca-loaded calmodulin-1 – biochemical, small-molecule microarray, Cy5-labelled CALM1, plus calcium, artefact control for SMM control-protein annotation, profiling panel (AID 1112); details: Cy5-CALM1 binding fluorescence, higher = more signal;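 note: score merges spot fluorescence with signal to noise from triplicate slides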
[6] = probe aWnt5a binding to arrayed compounds – biochemical, biotinylated probe, 635/667 nm fluorescence, primary screen (AID 1113); details: small-molecule microarray, higher = more signal;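 note: score merges 667 nm fluorescence intensity with signal-to-noise per printed feature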
[7] = probe aShh binding to arrayed compounds – biochemical, biotinylated probe, 635/667 nm fluorescence, primary screen (AID 1114); details: small-molecule microarray, higher = more signal;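 note: probe is biotin-labelled aShh protein from a stem cell growth factor screen; measures binding of labelled protein to compounds printed on the slide; score merges feature fluorescence at 667 nm with signal-to-noise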
[8] = probe aNog binding to arrayed compounds – biochemical, biotinylated probe, 635/667 nm fluorescence, primary screen (AID 1115); details: small-molecule microarray, higher = more signal;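 note: probe is biotinylated aNog protein used at 0.15 µg/mL for 1 h at 4 C; z-score combines 667 nm fluorescence of each spot with its signal to noise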
[9] = target: Torsin-1A-interacting protein 1 (Homo sapiens) (UniProt Q5JTV8); assay: compound microarray binding of lysate hLAP1 – cell lysate, small-molecule microarray, COS7 lysate, 635/667 nm fluorescence, primary screen (AID 1116); details: 635 nm fluorescence, higher = more signal
[10] = target: Alpha-bungarotoxin (Bungarus multicinctus) (UniProt P60615); assay: compounds binding labelled alpha-BTX control protein – biochemical, small-molecule microarray, Alexa647 label, 635/667 nm fluorescence, artefact control for SMM control protein annotation, profiling panel (AID 1117); details: alpha-BTX-A647 binding fluorescence, higher = more signal
Albumin (Bos taurus) = Albumin (Bos taurus) (UniProt P02769); assay: compounds binding labelled BSA control protein – biochemical, small-molecule microarray, Alexa647 label, 635/667 nm fluorescence, artefact control for SMM control protein annotation, profiling panel (AID 1118); details: BSA-A647 binding, fluorescence 635 nm, higher = more signal;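 note: score merges 667 nm emission intensity and signal-to-noise per printed compound spot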
[11] = probe aXIP binding to arrayed compounds – biochemical, NeuroSMM set, 635/667 nm fluorescence, primary screen (AID 1119); details: small-molecule microarray, higher = more signal, called active from +8 up or from −8 down;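 note: probe is the protein aXip251-270 applied at 1 µg/mL to compound-printed slides; binding of probe to printed compounds measured as 667 nm fluorescence plus signal to noise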
[12] = probe aNOTCH3 binding on compound microarray – biochemical, small-molecule microarray, 635/667 nm fluorescence, primary screen (AID 1120); details: higher = more signal;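 note: probe is a biotin-tagged antibody raised against NOTCH3 rather than NOTCH3 protein; score merges spot fluorescence near 667 nm with spot signal to noise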
[13] = probe aNOTCH2 binding on compound microarray – biochemical, small-molecule microarray, 635/667 nm fluorescence, primary screen (AID 1121); details: higher = more signal;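 note: score merges feature fluorescence read at 667 nm with its signal to noise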
[14] = target: Carbonic anhydrase 2 (Homo sapiens) (UniProt P00918); assay: compounds binding carbonic anhydrase 2 – biochemical, small-molecule microarray, Alexa647-labelled CAII, profiling panel (AID 1122); details: CAII-A647 binding fluorescence, higher = more signal
[15] = COS7 lysate on small-molecule microarray, probe aHis, 635 nm (AID 1123); details: COS7 cell lysate, fluorescence, higher = more signal;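 note: z-score combines 667nm fluorescence intensity with signal-to-noise per printed compound spot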
[16] = probe aLAP1 signal on lysate-treated microarray – cell lysate, small-molecule microarray, COS7 lysate, primary screen (AID 1124); details: probe aLAP1, fluorescence, higher = more signal;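 note: lysate comes from COS7 cells expressing LAP1 and is applied at 0.3 µg/mL; score merges spot fluorescence near 667 nm with signal-to-noise over triplicate slides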
Sam68 (KHDRBS1) = assay: compounds binding KHDRBS1 protein – biochemical, small-molecule microarray, 635 nm fluorescence, primary screen (AID 1125); details: higher = more signal;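 note: score merges 667 nm channel intensity with signal to noise over triplicate slides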
[17] = tested on: Chordin-like protein 2 (CHRDL2); assay: compounds binding chordin-like 2 – biochemical, small-molecule microarray, 635 nm fluorescence, primary screen (AID 1126); details: fluorescence 635 nm, higher = more signal;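 note: printed compound slides probed with Chrdl2 protein at 4 µg/mL for 1 h at 4 C; score merges 667 nm emission intensity with signal to noise over three replicate slides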
[18] = target: Concanavalin-A (Canavalia ensiformis) (UniProt P02866); assay: compounds binding concanavalin A lectin – biochemical, small-molecule microarray, Alexa647 label, 635 nm, artefact control for SMM control protein annotation, primary screen (AID 1127); details: ConA-A647 binding fluorescence, higher = more signal;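 note: z combines 667 nm emission intensity with signal-to-noise across three replicate slides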
Concanavalin-A (Canavalia ensiformis), sequence (P02866 whole entry, looked up): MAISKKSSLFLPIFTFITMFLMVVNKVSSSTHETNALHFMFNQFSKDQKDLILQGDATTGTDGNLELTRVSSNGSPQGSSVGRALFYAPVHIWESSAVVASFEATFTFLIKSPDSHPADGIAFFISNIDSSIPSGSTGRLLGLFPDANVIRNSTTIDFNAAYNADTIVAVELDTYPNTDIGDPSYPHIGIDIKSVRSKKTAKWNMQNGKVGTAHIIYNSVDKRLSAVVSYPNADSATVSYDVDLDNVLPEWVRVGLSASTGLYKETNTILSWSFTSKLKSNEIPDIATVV

Left-right determination factor 2 (Homo sapiens), sequence (O00292 whole entry, looked up): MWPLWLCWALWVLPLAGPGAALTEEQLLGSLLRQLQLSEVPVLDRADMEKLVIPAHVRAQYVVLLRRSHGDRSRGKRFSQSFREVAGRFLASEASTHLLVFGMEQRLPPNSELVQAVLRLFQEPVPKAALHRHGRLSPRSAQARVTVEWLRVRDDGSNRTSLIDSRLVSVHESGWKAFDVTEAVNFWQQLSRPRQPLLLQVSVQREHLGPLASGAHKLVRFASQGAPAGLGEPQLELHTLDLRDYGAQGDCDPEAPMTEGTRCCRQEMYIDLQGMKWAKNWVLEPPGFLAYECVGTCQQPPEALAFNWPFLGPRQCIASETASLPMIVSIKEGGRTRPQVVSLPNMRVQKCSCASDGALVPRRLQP
Torsin-1A-interacting protein 1 (Homo sapiens), sequence (Q5JTV8 whole entry, looked up): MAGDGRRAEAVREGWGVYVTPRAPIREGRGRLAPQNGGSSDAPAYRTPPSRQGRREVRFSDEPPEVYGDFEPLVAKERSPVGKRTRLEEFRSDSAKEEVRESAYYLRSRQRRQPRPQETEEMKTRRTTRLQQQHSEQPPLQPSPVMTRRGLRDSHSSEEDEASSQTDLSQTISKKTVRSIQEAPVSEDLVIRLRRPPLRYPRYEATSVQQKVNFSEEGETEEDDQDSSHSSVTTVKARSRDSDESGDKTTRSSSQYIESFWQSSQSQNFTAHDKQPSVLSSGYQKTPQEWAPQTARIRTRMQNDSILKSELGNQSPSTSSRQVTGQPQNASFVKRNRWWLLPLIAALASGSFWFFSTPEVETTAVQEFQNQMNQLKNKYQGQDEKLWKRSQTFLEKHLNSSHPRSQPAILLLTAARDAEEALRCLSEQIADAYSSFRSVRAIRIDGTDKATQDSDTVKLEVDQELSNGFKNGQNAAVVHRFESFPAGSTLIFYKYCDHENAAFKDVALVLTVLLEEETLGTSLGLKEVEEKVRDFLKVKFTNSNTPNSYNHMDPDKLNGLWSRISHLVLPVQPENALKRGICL
Albumin (Bos taurus), sequence (P02769 whole entry, looked up): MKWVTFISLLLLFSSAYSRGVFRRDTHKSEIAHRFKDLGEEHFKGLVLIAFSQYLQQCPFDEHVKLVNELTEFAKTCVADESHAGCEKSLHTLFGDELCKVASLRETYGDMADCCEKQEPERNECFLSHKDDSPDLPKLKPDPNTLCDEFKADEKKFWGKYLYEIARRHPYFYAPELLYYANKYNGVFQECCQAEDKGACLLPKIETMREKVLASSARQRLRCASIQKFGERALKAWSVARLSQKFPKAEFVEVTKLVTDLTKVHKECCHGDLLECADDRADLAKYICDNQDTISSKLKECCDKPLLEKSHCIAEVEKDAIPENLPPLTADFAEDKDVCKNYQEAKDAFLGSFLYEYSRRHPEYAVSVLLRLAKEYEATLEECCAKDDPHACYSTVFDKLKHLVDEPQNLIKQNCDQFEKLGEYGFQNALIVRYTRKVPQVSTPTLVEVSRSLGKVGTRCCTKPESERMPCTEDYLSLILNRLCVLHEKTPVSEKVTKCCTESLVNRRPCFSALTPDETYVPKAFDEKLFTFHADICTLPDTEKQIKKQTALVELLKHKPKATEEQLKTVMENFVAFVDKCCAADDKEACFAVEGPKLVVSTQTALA
Alpha-bungarotoxin (Bungarus multicinctus), sequence (P60615 whole entry, looked up): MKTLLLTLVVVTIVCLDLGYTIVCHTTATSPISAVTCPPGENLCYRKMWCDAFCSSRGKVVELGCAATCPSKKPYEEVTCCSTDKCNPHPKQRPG

SMILES | composite z-score [1] | z-score [2] | composite z-score [3] | composite z-score [4] | composite z-score [5] | composite z-score [6] | composite z-score [7] | composite z-score [8] | composite z-score [9] | composite z-score [10] | composite z-score (Albumin (Bos taurus)) | composite Z-score [11] | composite z-score [12] | composite z-score [13] | composite z-score [14] | composite z-score [15] | composite z-score [16] | composite z-score (Sam68 (KHDRBS1)) | composite z-score [17] | composite z-score [18]
[N-]=[N+]=Nc1ccccc1C[C@@]1(C(N)=O)N=C(c2ccc(OCCCO)cc2)O[C@@H]1c1ccccc1N=[N+]=[N-] | 1.03 | -2.35 | -0.0762 | 1.51 | 0.827 | -0.132 | 0.0948 | -0.722 | 1.01 | 1.09 | 1.01 | 0.127 (inactive) | 0.0059 | 0.0342 | 0.441 | 1.34 | -0.0264 | 0.666 | -0.359 | 0.716
CS(=O)(=O)CCOC(=O)C1=CC(CCCO)=CC(c2ccc(CN3CCCC3)cc2)N(Cc2sc3ccccc3c2Cl)C=C1C(=O)OCCS(C)(=O)=O (stereo not given) | 0.611 | -2.64 | 1.12 | 2.26 | 0.91 | -0.0297 | 0.318 | 1.49 | 2.83 | 2.86 | 1 | 1.14 (inactive) | 0.439 | 0.251 | 0.823 | 2.21 | 1.12 | 1.3 | 1.03 | 1.19
CCCCCC1=C2CNC(C)(C(=O)OC)C=C2C(C)C1=O (stereo not given) | -0.696 | -0.654 | -0.37 | 0.764 | 0.897 | -0.0519 | 0.265 | 1.17 | 0.137 | -0.0075 | 0.673 | 0.239 (inactive) | -0.0716 | 0.0414 | 0.839 | 1.18 | 0.947 | -0.868 | -0.409 | -1.51
CCCCCN1CC=CC23O[C@@H]4/C=C\CCCOC(=O)C4[C@H]2C(=O)N(C(C)CO)[C@@H]3C1=O (stereo not given in full) | -0.141 | -0.646 | -1.67 | -0.452 | -0.254 | -0.203 | -0.181 | -0.0057 | -0.111 | 2.97 | 0.356 | 0.0199 (inactive) | -0.427 | -0.169 | 0.839 | 0.626 | -0.0467 | 0.0008 | -1.14 | -0.734
C=C[C@H](C)[C@H](OC(=O)Nc1ccc(SC)cc1)c1ccc(OCCO)cc1 | 0.248 | -1.19 | -0.0482 | 0.272 | -0.037 | -0.183 | 0.142 | 0.576 | 1.6 | 1.58 | 0.548 | 2.78 (inactive) | -0.0647 | -0.0533 | 0.575 | 2.19 | 0.277 | 1.06 | 0.516 | 1.04
CS(=O)(=O)CCOC(=O)C1=CC(c2ccc(CO)cc2)=CC(C2CC2)N(Cc2sc3ccccc3c2Cl)C=C1C(=O)OCCS(C)(=O)=O (stereo not given) | 0.491 | -1.7 | 0.815 | 0.0782 | 0.0677 | -0.0685 | 0.199 | 0.611 | 0.702 | 1.89 | 0.52 | 0.42 (inactive) | 0.029 | -0.0839 | 0.815 | 0.737 | 0.55 | 1.03 | 0.802 | 1.11
[N-]=[N+]=Nc1ccccc1C[C@]1(C(=O)O)COC(c2ccc(OCCCO)cc2)=N1 | 0.118 | 0.928 | -0.856 | 0.166 | 0.897 | 0.0718 | 0.232 | 0.253 | -0.811 | -0.215 | 0.638 | 0.277 (inactive) | 0.0116 | -0.0501 | 0.856 | 0.143 | -0.165 | -0.566 | -1.31 | -0.19
CCCNC(=O)[C@@H]1c2ccccc2C(=O)N(Cc2ccc(OC(F)(F)F)cc2)[C@H]1c1ccc(CO)cc1 | 0.957 | -0.808 | -0.144 | 0.222 | 0.237 | 0.0077 | 0.292 | 0.0303 | 0.448 | 0.102 | 0.27 | -0.123 (inactive) | -0.0288 | -0.0326 | 0.158 | 0.677 | -0.374 | 0.416 | 0.102 | 0.0505
NC(=O)NCC#Cc1ccc2c(c1)[C@]1(C(=O)N2)[C@H](c2ccccc2OCCO)N2[C@H](c3ccccc3)[C@H](c3ccccc3)OC(=O)[C@H]2[C@@H]1C(=O)NC[C@H](O)c1ccccc1 | 1.36 | -0.651 | -0.568 | -0.157 | 0.501 | -0.0981 | 0.0141 | -0.213 | 0.395 | 1.1 | 0.63 | -0.17 (inactive) | -0.143 | -0.103 | 0.582 | 1.19 | 0.428 | 0.026 | -0.501 | 0.68
COCCOC(=O)N1C(=O)[C@@]2(c3cc(C#CC4(O)CCCCCC4)ccc31)[C@H](c1ccc(O)cc1)N1[C@H](c3ccccc3)[C@H](c3ccccc3)OC(=O)[C@H]1[C@@H]2C(=O)N1CCN(c2ncccn2)CC1 | 1.35 | -1.58 | 0.45 | 1.83 | 0.18 | 0.0375 | 0.679 | -0.679 | 1.21 | 0.383 | 0.521 | 0.883 (inactive) | 0.0562 | -0.12 | 0.437 | 1.29 | 0.46 | 1.29 | -0.163 | 1.12
